# PubChem BioAssay (NCI)
# The panel holds about 83,000 compounds, 20% with a hit somewhere; the sample as a whole holds those more often.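 Method: cells in 96-well plates; compound added at one concentration; 48 h incubation; percent growth measured; values under 10 scored active.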 Unmarked numbers belong to inactive results. Calls of active or inactive are those of the source.
# What was measured:
# Assay in all cases: NCI-60 one-dose screen, 48 h (100 = growth as untreated, 0 = no growth, -100 = all killed)
# Conditions in all cases: 10 µM unless noted
# [1] = test system: NCI-H23 lung
# [2] = test system: NCI-H226 lung
# [3] = test system: NCI-H322M lung
# [4] = test system: HOP-62 NSCLC
# [5] = test system: NCI-H460 lung
# [6] = test system: NCI-H522 lung
# [7] = test system: A549/ATCC NSCLC
# [8] = test system: 786-0 renal
# [9] = test system: COLO 205 colon
# [10] = test system: DU-145 prostate
# [11] = test system: K-562 leukemia
# [12] = test system: MALME-3M melanoma
# [13] = test system: MDA-MB-231 breast
# [14] = test system: RXF 393 renal
# [15] = test system: SF-268 CNS
# [16] = test system: SF-295 CNS
# [17] = test system: SF-539 CNS
# [18] = test system: UACC-257 melanoma
# [19] = test system: M14 melanoma
# [20] = test system: HOP-92 NSCLC
Compound,growth [1] [%],growth [2],growth [3] [%],growth [4],growth [5],growth [6],growth [7] [%],growth [8] [%],growth [9],growth [10] [%],growth [11],growth [12] [%],growth [13],growth [14],growth [15] [%],growth [16],growth [17],growth [18] [%],growth [19],growth [20] [%]
CNC(=O)c1cc(Oc2ccc3nc(NC(C)=O)sc3c2)ccn1,103,101%,104,109%,104%,104%,102,94.6,105%,101,81.8%,92.7,98.7%,115%,97.4,95.2%,94.3%,102,101%,–
COC(=O)/C=C1/SC(=Nc2ccc(C)cc2)N(CCc2c[nH]c3ccc(O)cc23)C1=O,72.7,83.1%,97.7,55.6%,52.2%,42.5%,84,57.2,108%,26.9,11.8%,77.4,59.3%,47.7%,56.3,76.8%,42.9%,50.2,34.1%,–
CCOC(=O)c1cc2c(=O)oc3ccccc3c2oc1=O,112,101%,100,120%,111%,92.1%,–,111,129%,116,122%,105,101%,99.8%,108,110%,100%,105,118%,49.4
Cc1nc2sc(C(=O)Nc3cccc(Cl)c3C)c(N)c2cc1C(=O)c1ccccc1,34.4,5.27% (active),49.8,21.2%,7.35% (active),5.64% (active),–,32.8,-36% (active),11,13.5%,25,39%,3.56% (active),29.2,1.83% (active),-7.44% (active),63.3,6.11% (active),41.6
CCOC(=O)c1c2c(n3ccc(C)cc13)C(=O)c1ccccc1C2=O,85.5,98.1%,77,106%,58.7%,70.5%,62.5,97.3,108%,102,75.7%,103,90.2%,95.6%,96.3,98.5%,102%,78.2,84.6%,–
COc1ccc2[nH]cc(C(c3cc(F)cc(F)c3)c3c[nH]c4ccc(OC)cc34)c2c1,67.2,97.4%,70.3,93.4%,64.4%,69.3%,69.4,92.4,78.1%,95.9,59%,206,78.8%,80.5%,80,79.1%,93.4%,84.3,86.6%,–
CCN(CC)C(=S)SC(SC(=S)N(CC)CC)C(=O)c1nnn(-c2ccc([N+](=O)[O-])cc2)c1C,98.4,104%,98.5,97.3%,73.9%,79.5%,–,94.2,95.2%,104,81%,94.3,95.1%,114%,92.9,100%,98.3%,101,96.9%,89.5
Fc1ccc2[nH]cc(-c3nonc3-c3c[nH]c4ccc(Br)cc34)c2c1,24.4,53.6%,35.9,9.17% (active),1.22% (active),-12.1% (active),19.5,23.5,-45.5% (active),42,4.21% (active),21.2,-20.2% (active),77.3%,38.2,9.73% (active),16.7%,42.7,–,–
